Bioassay records deposited in PubChem by National Center for Advancing Translational Sciences (NCATS).
PI5P4K alpha inh: inhibitors of human PI5P4K alpha; P48426; PI5P4Kalpha enzyme, ADP-Glo luminescence, 60 min; active compounds read low; max response, %; hit rate 1.2% among 330,000; AID 652105; active means max response of -50% or lower; inconclusive means between -30% and -50%; inactive means -30% or higher; further: value at the top dose of about 77 µM
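Single end-point luminescence (ADP-Glo) quantified ADP from PI5P4Kalpha turnover; ATP 5 microM final, 1 h at RT, 0.1% CHAPS and 0.28 mM EGTA in HEPES pH 7.4.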
RECQ1 inh-1: inhibitors of human RECQ1 DNA helicase | P46063 | RECQ1 DNA unwinding, red fluorescence kinetic read | Potency, µM (top dose mostly 57.3 µM), usual class: inhibitors | hit rate 0.54% among 240,000; further: nearly all actives have a fitted effect of over 30% in size
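50 nM RECQ1T1 preincubated 15 min with compound in Tris pH 8.0 buffer with MgCl2, DTT, Tween-20 and 2.5 ug/ml poly(dI-dC); started with 200 nM TAMRA/BHQ-2 forked duplex and 2 mM ATP. Unwinding read as fluorescence (525/598 nm), two reads 2 h apart.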
BLM helicase inh: inhibitors of human Bloom syndrome helicase BLM; recombinant BLM DNA unwinding, fluorescence dequenching; Potency, µM (highest dose often 56.1 µM), most hits filed as inhibitors; P54132; hit rate 0.2% among 350,000; AID 2528; further: nearly all actives have a fitted effect of over 35% in size
Target sequence (P54132 whole entry, looked up): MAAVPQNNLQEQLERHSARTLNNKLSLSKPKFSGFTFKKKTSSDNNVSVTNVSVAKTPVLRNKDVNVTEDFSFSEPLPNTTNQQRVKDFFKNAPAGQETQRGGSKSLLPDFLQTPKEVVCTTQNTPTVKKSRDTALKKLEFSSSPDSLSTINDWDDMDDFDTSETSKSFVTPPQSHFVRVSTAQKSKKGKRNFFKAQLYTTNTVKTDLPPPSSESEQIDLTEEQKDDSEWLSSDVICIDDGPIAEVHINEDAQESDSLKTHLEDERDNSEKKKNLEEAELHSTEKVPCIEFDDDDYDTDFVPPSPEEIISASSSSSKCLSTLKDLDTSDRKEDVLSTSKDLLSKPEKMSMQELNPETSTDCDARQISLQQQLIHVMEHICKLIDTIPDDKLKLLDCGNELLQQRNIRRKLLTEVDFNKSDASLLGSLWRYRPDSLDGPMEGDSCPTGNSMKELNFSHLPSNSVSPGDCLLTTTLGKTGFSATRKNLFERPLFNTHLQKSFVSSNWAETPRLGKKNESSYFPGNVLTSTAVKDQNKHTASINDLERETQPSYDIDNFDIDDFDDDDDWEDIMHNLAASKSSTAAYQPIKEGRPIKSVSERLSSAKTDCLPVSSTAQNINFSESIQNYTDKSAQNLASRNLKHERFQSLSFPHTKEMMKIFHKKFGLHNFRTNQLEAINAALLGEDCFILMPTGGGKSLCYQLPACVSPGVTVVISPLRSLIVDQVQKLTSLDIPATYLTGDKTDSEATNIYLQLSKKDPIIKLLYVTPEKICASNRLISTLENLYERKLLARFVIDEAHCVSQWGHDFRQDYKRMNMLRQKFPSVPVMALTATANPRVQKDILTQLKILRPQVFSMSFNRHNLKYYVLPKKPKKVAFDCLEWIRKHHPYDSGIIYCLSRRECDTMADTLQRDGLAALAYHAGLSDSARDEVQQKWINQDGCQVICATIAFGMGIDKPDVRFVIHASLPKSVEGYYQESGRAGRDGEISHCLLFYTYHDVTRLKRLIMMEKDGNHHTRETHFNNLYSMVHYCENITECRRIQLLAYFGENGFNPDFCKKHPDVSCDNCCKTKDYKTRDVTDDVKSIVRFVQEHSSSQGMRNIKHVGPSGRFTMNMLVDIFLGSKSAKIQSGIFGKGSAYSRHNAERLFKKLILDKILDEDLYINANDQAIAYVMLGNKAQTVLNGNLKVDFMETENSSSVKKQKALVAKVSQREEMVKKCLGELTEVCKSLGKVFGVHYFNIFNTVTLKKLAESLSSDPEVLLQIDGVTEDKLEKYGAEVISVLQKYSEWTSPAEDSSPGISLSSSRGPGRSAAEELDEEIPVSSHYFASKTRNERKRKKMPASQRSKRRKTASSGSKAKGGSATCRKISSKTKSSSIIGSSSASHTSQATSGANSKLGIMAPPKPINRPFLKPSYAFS
GCN5L2 inh: GCN5L2 (KAT2A) acetyltransferase inhibition | GCN5L2 HAT assay, ThioGlo1 CoA-SH fluorescence | Q92830 | AID 504327 | Potency, µM (doses to about 58.9 µM), actives largely listed as inhibitors | hit rate 0.21% among 390,000
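Titration-based screen in which CoA formation is detected via maleimide probe ThioGlo1 (50uM) turning fluorescent on thiol reaction; substrates H3(1-25) 75uM and acetyl-CoA 70uM, GCN5L2 20nM, 20 min incubation at room temperature.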
FEN1 inh: human FEN1 inhibition; P39748; Recombinant FEN1 flap cleavage, fluorescence, 15 min; Potency, µM (series often up to 114 µM), most hits filed as inhibitors; hit rate 0.35% among 390,000; further: nearly all actives have a fitted effect of over 65% in size
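Compounds are tested as a concentration series against 10 nM FEN1; after a 15 min room-temperature preincubation, 50 nM substrate starts cleavage, with plate reads at 0 and 15 min. Normalized responses are fitted by a Hill equation.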
APE1 inh: blocks human APE1 abasic DNA cleavage | recombinant APE1, TAMRA/BHQ-2 abasic DNA cleavage fluorescence | Potency, µM (highest dose often 65.8 µM), hits mostly inhibitors | hit rate 0.35% among 350,000; further: nearly all actives have a fitted effect of over 55% in size
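Readout is kinetic fluorescence (ex 525, em 598 nm) from cleavage of 50 nM TAMRA/BHQ-2 THF abasic duplex by 0.75 nM APE1, compound added 15 min beforehand at RT.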
RECQ1 conf: confirmation of human RECQ1 helicase inhibitors | RECQ1 helicase DNA unwinding, fluorescence | hit rate 28% among 610 | Potency, µM (series often up to 229 µM), hits mostly inhibitors | shares compounds with RECQ1 inh-1; further: nearly all actives have a fitted effect of over 45% in size
RECQ1 ADP FP: displaces ADP in a fluorescence polarization counter-screen for RECQ1 hits; Potency, µM (highest dose often 228 µM), actives largely listed as inhibitors; ADP fluorescence polarization displacement counterscreen; shares compounds with RECQ1 inh-1; hit rate 27% among 530; further: nearly all actives have a fitted effect of over 45% in size
RECQ1 inh-2: blocks human RECQ1 DNA unwinding. shares compounds with RECQ1 inh-1. recombinant RECQ1 DNA unwinding, red fluorescence. Potency, µM (highest dose often 119 µM), hits mostly inhibitors. hit rate 15% among 1,100. AID 504841; further: nearly all actives have a fitted effect of over 50% in size
Of the large screens only hits and unclear results are named; the others gave an inactive call (follow-up assays come after a bar, where shown). Hits are enriched below; roughly 1.5% of the tested compounds scored in any of these assays. Unless noted, the call rests on the fitted dose curve; in most records, active means well fitted curve in the direction sought with a large enough effect; inconclusive means small, poorly fitted or top-dose-only effect, or another doubt; inactive means no such curve, though single readings can be large; an effect the other way counts as inactive or inconclusive.

Cc1cc2cc(CNS(=O)(=O)c3ccccc3)ccc2n1C	RECQ1 inh-1 inconclusive | RECQ1 inh-2 inconclusive
CCCCc1cc(=O)oc2c(CN3CCCC3)c(O)ccc12	GCN5L2 inh inconclusive
COC(=O)c1ccccc1-c1ccc(/C=c2\sc3nc4cc(Br)cnc4n3c2=O)o1	none (no result: PI5P4K alpha inh, RECQ1 inh-1, BLM helicase inh, GCN5L2 inh, FEN1 inh)
Nc1ccc(-c2nc3ccc(C(=O)O)cc3s2)cc1	RECQ1 inh-1 inconclusive, GCN5L2 inh 28.2µM, APE1 inh inconclusive | RECQ1 inh-2 inactive
CN(C)c1ccc(/C=C2\C(Cl)=Cc3ccccc32)cc1	none (no result: PI5P4K alpha inh, RECQ1 inh-1, BLM helicase inh, GCN5L2 inh, APE1 inh)
Cc1csc(NC(=O)C2CC(=O)N(c3ccc4c(c3)OCCO4)C2)n1 (stereo not drawn)	none (no result: RECQ1 inh-1, BLM helicase inh)
CN1/C(=C\C(=O)COC(=O)c2ccc(O)c(O)c2)C(C)(C)c2ccccc21	RECQ1 inh-1 25µM | RECQ1 inh-2 40µM
COc1cc(OC)cc(C(=O)NNC(=O)c2ccccn2)c1	none
COc1ccc(S(=O)(=O)NCc2ccc3c(c2)cc(C)n3C)cc1	RECQ1 inh-1 31.6µM | RECQ1 inh-2 inconclusive
N#C/C(=N/Nc1ccc(OC(F)(F)F)cc1)C(N)=S	PI5P4K alpha inh inconclusive
N=C1S/C(=C\c2ccc(-c3ccccc3C(=O)O)o2)C(=O)N1c1ccc2c(c1)OCO2	PI5P4K alpha inh -74, FEN1 inh inconclusive, APE1 inh inconclusive | RECQ1 conf inconclusive | RECQ1 ADP FP inconclusive
COc1ccc(-c2c(C#N)c(SCC(N)=O)nc3c2CCCC3)cc1	none
O=C(NCc1ccco1)C1CCCCN1S(=O)(=O)c1ccc(F)cc1 (stereo not drawn)	RECQ1 inh-1 inconclusive | RECQ1 inh-2 inactive
COc1ncnc2c1NC1=C(S2)C(=NCCC(=O)O)CC(C)(C)C1	RECQ1 inh-1 inconclusive, BLM helicase inh inconclusive, APE1 inh inconclusive | RECQ1 inh-2 79µM
Cc1ccc2c(c1)ncc[n+]2CC(=O)c1ccc(F)cc1	none (no result: PI5P4K alpha inh, RECQ1 inh-1, BLM helicase inh, GCN5L2 inh, APE1 inh)
CCOc1ccc2oc(-c3ccccc3)c(C(=O)O)c2c1	RECQ1 inh-1 inconclusive | RECQ1 inh-2 inactive
CC(C)C[C@H](NC(=O)[C@H](Cc1ccccc1)NC(=O)CNC(=O)[C@H](CCC(=O)O)NC(=O)[C@H](CCCNC(=N)N)NC(=O)[C@H](C)NC(=O)[C@H](C)NC(=O)[C@@H](N)CC(=O)O)C(=O)N[C@@H](CC(=O)O)C(=O)N[C@H](C(=O)N[C@@H](CC(C)C)C(=O)N[C@H](C(=O)N[C@H](C(=O)N[C@@H](CC(C)C)C(=O)N[C@@H](Cc1cnc[nH]1)C(=O)N[C@@H](CCCNC(=N)N)C(=O)N[C@@H](C)C(=O)NCC(=O)N[C@@H](C)C(=O)N[C@@H](CCCNC(=N)N)C(=O)O)C(C)C)C(C)C)[C@@H](C)O	none (no result: PI5P4K alpha inh, FEN1 inh)
CC1=C[C@@H](O)CC(C)(C)[C@@H]1/C=C/C(C)=C/C=C/C(C)=C/C=C/C=C(C)/C=C/C=C(C)/C=C/C1=C(C)C[C@H](O)CC1(C)C	none (no result: PI5P4K alpha inh, RECQ1 inh-1, FEN1 inh, APE1 inh)
COC(=O)/C=c1/sc2nc3ccccc3n2c1=O	GCN5L2 inh inconclusive (no result: PI5P4K alpha inh)
NC(=O)c1ncn([C@@H]2O[C@H](CNCc3ccc(OCC(=O)Nc4ccccn4)cc3)[C@@H](O)[C@H]2O)n1	none (no result: RECQ1 inh-1, BLM helicase inh, GCN5L2 inh, APE1 inh)
CC(C)(C)c1ccc(C(=O)CS(=O)(=O)c2ccccc2)cc1	RECQ1 inh-1 inconclusive | RECQ1 inh-2 inactive
COc1ccccc1-n1c2nc3ccccc3nc2c2c(=O)n(-c3cc(C)cc(C)c3)cnc21	none
O=C(O)c1cc(N/N=C/c2ccc(N3CCOCC3)s2)ccc1Cl	PI5P4K alpha inh -56, RECQ1 inh-1 14µM, FEN1 inh inconclusive, APE1 inh 16µM | RECQ1 conf inactive
Cc1ccc(C(c2ccc(C)o2)c2cccc([N+](=O)[O-])c2O)o1	PI5P4K alpha inh -55.7, RECQ1 inh-1 inconclusive | RECQ1 inh-2 inconclusive
CC(=O)ON(C(C)=O)c1ccc(/C=C2/C=Cc3ccccc32)cc1	none (no result: PI5P4K alpha inh, RECQ1 inh-1, BLM helicase inh, GCN5L2 inh, APE1 inh)
